The text below walks through data of PubChem BioAssay AID493056 (National Center for Advancing Translational Sciences (NCATS), 2011).

Screen size: about 360,000 compounds; about 2,400 (0.67%) were called active. What follows is part of a selection rich in actives, with near analogues and random picks from the rest. Unmarked numbers belong to inactive results. Rule as the data show it: active = enhancement above about 30%; inactive = the rest.

The assay deals with Thyrotropin-releasing hormone receptor (Homo sapiens) (UniProt P34981). Description: qHTS for Small Molecule Agonists and Allosteric Enhancers of Human TRH Receptor: Primary Screen for Enhancers. Also: 0% is about no effect. To be noted: TRHR cells, fluo-8 calcium fluorescence, EC20 TRH enhancement; at 2 µM; hits give high values. In short, it runs like this: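 TRHR-expressing cells loaded with fluo-8 calcium dye were read kinetically (ex 480/em 530) during compound addition, then stimulated with an EC20 of TRH (10 nM final). Enhancement of the Gq-mediated intracellular calcium response was scored.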
Chain of Thyrotropin-releasing hormone receptor (Homo sapiens) (P34981 whole entry, looked up): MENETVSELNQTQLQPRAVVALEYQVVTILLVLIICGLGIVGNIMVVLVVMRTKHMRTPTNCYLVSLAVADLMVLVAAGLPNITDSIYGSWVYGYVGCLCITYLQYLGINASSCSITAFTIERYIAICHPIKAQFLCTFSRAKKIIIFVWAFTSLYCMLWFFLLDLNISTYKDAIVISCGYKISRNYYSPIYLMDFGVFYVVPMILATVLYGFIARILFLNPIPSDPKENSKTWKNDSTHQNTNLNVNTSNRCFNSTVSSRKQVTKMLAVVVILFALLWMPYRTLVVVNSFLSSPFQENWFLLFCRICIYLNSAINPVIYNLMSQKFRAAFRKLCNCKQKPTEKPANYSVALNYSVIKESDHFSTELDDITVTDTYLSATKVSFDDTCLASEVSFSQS
(qHTS replaces the single test concentration by a dilution series.)
Regarding `COc1ccc(-c2csc(-c3c(N)c(C(=O)c4ccc(OC)c(OC)c4)n4ccccc34)n2)cc1`, the enhancement is 0.214%. For `CN(CC(=O)Nc1ccccc1C(F)(F)F)C(=O)Cc1ccccc1F` the value was 1.5%; for `O=C(CNC(=O)Cc1ccccc1)NCC(=O)OCC(=O)c1ccccc1Cl`, -4.65%. For `O=C(CN1C(=O)c2cccc3cccc1c23)Nc1ccccc1` the value was 43.7% (active); for `CCn1nnnc1SCC(=O)c1ccc(C)cc1C`, 7.37%; for `O=C1COc2ccc(C(=O)COC(=O)c3cccnc3Cl)cc2N1`, -8.83%. For `CCOC(=O)Cc1csc(NC(=O)CN(C)S(=O)(=O)c2ccc3c(c2)CCC(=O)N3)n1` the value was 32.8% (active); for `COc1ccc(Nc2cc(=O)n(-c3ccccc3)c3c2c(=O)n(C)c(=O)n3C)cc1`, -11.6%.

In the case of `Cc1ccc(S(=O)(=O)NC(N)=NCCC[C@@H](NC(=O)CNC(=O)c2ccccc2)C(=O)Nc2cc(C(F)(F)F)ccc2Cl)cc1`, the enhancement was 2.23%. For `CCCNC(=O)CCc1c(C)nc2c(c(C)nn2-c2ccc(C)cc2)c1C` the value was 7.28%. Next, `CCOC(=O)c1c(NC(=O)Cc2coc3ccc(CC)cc23)sc2c1CCC2`: -3.01%; `COc1ccc(C(=O)COC(=O)CNC(=O)c2cccs2)cc1Br`: 2.56%.

Turning to `CC(C)C[C@H](NC(=O)NCCc1ccc(Cl)cc1)C(=O)O`, the enhancement was -5.99%. In the case of `Cc1ccccc1-c1nc2cc(NC(=O)c3cccc(OCCC(C)C)c3)ccc2o1`, the enhancement was -6.29%. For `Cc1cccc(C(=O)NCc2nnc(SC(C)C(=O)Nc3nnc(C)s3)n2C)c1` (centres undefined) the value was 37.6% (active); for `COc1ccc(CCNC(=O)c2cn(C)c3ccc(S(=O)(=O)N(C)C4CCCCC4)cc3c2=O)cc1OC`, -14.3%; for `O=C(CSc1nnc(CNC(=O)c2ccccc2)n1-c1ccc(F)cc1)Nc1ccccc1F`, 1.22%.

As for `CCn1c(SCC(=O)N(C)C2CCS(=O)(=O)C2)nnc1-c1cccs1` (centres undefined), the enhancement was 2.93%. Next, `Cc1ccc(NNC(=O)c2cccs2)cc1Cl`: -3.86%; `Cc1ccc(C)c(OCC(=O)Nc2sc3c(c2C#N)CCCC3)c1C`: 0.637%. For `CCC(CC)c1nnc(NC(=O)C2=COCCO2)s1` the value was 36.4% (active); for `Cc1c(C(=O)NCc2ccccc2Br)oc2ccc3c(c12)C(=O)CC(C)(C)O3`, -2.29%; for `Cc1ccc(Cl)c(OCC(=O)NN2CCN(C)CC2)c1`, 1.82%. Regarding `CCOC(=O)c1sc(NC(=O)CSc2nc(O)c(Cc3ccccc3)c(=O)[nH]2)nc1C`, the enhancement was 0.15%.
